# Data reported in PubChem BioAssay (NCATS).
# Calls of active or inactive are those of the source. Calls come from the whole dose curve; as a rule, active = well fitted curve in the direction sought with a large enough effect; inactive = no such curve, though single readings can be large or run the other way.
# Experiment: qHTS for small molecule inhibitors of Yes1 kinase: Counter Assay (AID 686950);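 note: no kinase present so only ADP-Glo detection of a fixed ADP amount is tested; luminescence from ADP-Glo reporting ADP in a fixed ATP and ADP mixture; 0% = DMSO wells with ATP plus ADP and -100% = ATP-only wells without ADP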
# Conditions: series mostly up to 76.9 µM; activity change, negative = inhibition: at the top concentration
# Summary of the method: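 ADP-Glo luminescence read after a 60 min room-temperature incubation of compound with an ATP/ADP mix (0.08 mM/0.02 mM) and no kinase, following a 20 min compound preincubation. Signal scaled between ATP+ADP (max) and 0.1 mM ATP-only (min) wells; Tris pH 7.5, Mg2+, DTT.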
row,SMILES,"activity change, negative = inhibition"
1,CCn1c(-c2nonc2N)nc2c(C#CC(C)(C)O)nc(OC(CN)c3ccccc3)cc21 (centres undefined),3.17% (inactive)
2,CS(=O)(=O)CCNCc1ccc(-c2ccc3ncnc(Nc4ccc(OCc5ccccc5)c(C(F)(F)F)c4)c3c2)o1,2.39% (inactive)
3,Cc1nc(-c2ccccc2)n2nc(NCCCN3CCOCC3)ncc12,2.49% (inactive)
4,CCn1c(-c2nonc2N)nc2c(C#CCN)ncc(OCCCN)c21,2.47% (inactive)
5,CNC(=O)c1cncc(C=Cc2c(Cl)cccc2Cl)c1,3.75% (inactive)
6,CS(=O)(=O)CCNCc1ccc(-c2ccc3ncnc(Nc4ccc(OCc5ccccc5)c(Br)c4)c3c2)o1,6.79% (inactive)
7,Cc1ccc(-c2cc3c(NC(=O)C4CC4)ncnc3o2)cc1,4.09% (inactive)
8,CC(C)(CO)CNC(=O)c1ccc2[nH]c(O)c(N=Nc3ccc(S(N)(=O)=O)cc3)c2c1,0.7% (inactive)
9,Cc1ccc2c(-c3ccnc(Nc4cccc(C(F)(F)F)c4)n3)c(-c3ccccc3)nn2n1,0.302% (inactive)
10,O=C(O)c1ccc(Oc2nccc(-c3c(-c4ccc(F)cc4)ncn3C3CCNCC3)n2)cc1,5.04% (inactive)
11,CN1CCN(Cc2ccc(-c3cc4ncnc(Nc5ccc(OCc6cccc(F)c6)c(Cl)c5)c4s3)o2)CC1,-2.81% (inactive)
12,CCn1c(-c2nonc2N)nc2cncc(C(=O)N3CCNCC3)c21,-3.7% (inactive)
13,c1ccc(Cc2nc3ccc(Nc4ncnc5ccccc45)cc3[nH]2)cc1,-1.48% (inactive)
14,CCc1cccc(CC)c1C=Cc1cncc(C(=O)NC)c1,0.871% (inactive)
15,NS(=O)(=O)c1cccc(Nc2cc(-c3ccc(F)cc3)[nH]n2)c1,-1.67% (inactive)
16,CCn1c(-c2nonc2N)nc2c(C#CC(C)(C)O)nc(OCCNC)cc21,-1.15% (inactive)
17,OCc1ccc(-c2nc(-c3ccc4c(c3)OCO4)c(-c3ccccn3)[nH]2)cc1,-0.998% (inactive)
18,Oc1cccc(-c2nc(-c3ccccc3)[nH]c2-c2ccncc2)c1,-2.85% (inactive)
19,COc1cccc(-n2cnc3c(NN=Cc4ccncc4)ncnc32)c1,2.13% (inactive)
20,CS(=O)(=O)CCNCc1ccc(-c2ccc3ncnc(Nc4ccc(OCc5cccc(C(F)(F)F)c5)cc4)c3c2)o1,10.6% (inactive)
21,CNC(=O)c1cc(-c2ccc(F)cc2)cc(-c2ccc(S(=O)(=O)N3CCCC3)cc2)c1N,7.82% (inactive)
22,c1ccc(COc2ccc(Nc3ncnc4ccc(-c5ccco5)cc34)cc2)cc1,2.46% (inactive)
23,CCC(=O)Nc1ccc(C)c(-c2ccc(C(=O)NCC3CC3)cc2)c1,2.01% (inactive)
24,Nc1ncnc2occ(-c3ccc(NC(=O)Nc4cccc(C(F)(F)F)c4)cc3)c12,0.215% (inactive)
